A selection: hits, their analogues and other compounds. The true share with any hit is near 2.8%.
HSV replic up: increases HSV replication in cells; HSV replication augmentation in cells, fold increase; maximum fold increase; 0.005% of 220,000 active; in the data active = maximum fold increase above about 1.5; tested in PC3 cells
EP2 mod: EP2 receptor (human) modulation; induction, % at 25 µM; 0.83% of 260,000 active; AID 940; EP2-expressing cells, cAMP HTRF FRET, PGE2 co-stimulation; P43116;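 active = compounds whose cAMP rise, as percent of the full-agonist control response, exceeds 60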;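 also: rat C6 glioma line stably carrying human EP2 under a CMV promoter; the protocol text gives 20 µM as final concentration; 100% = response of wells given 1 µM PGE2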
EP2 antag: EP2 receptor (human) inhibition; C6 glioma cells expressing human EP2, cAMP TR-FRET; cells stimulated with saturating PGE2; AID 1422; P43116; inhibition, % at 25 µM; 0.52% of 260,000 active;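 active = percent inhibition above 40 after rounding to a whole number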;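 also: rat C6 glioma host cells with rolipram phosphodiesterase inhibitor present; the protocol text gives 20 µM as final concentration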
p47phox inh: p47phox (human) inhibition; AID 1274; inhibition, % at 24.7 µM; P14598; 0.53% of 220,000 active; p47phox/p22phox peptide binding, fluorescence polarization, 2 h;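 active = inhibition above about 30%, limit read from the data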;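 also: 0% = p47phox with labelled peptide and 100% = labelled peptide alone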
Furin inh: blocks human furin protease activity. 0.061% of 220,000 active. P09958. inhibition, % at 20 µM or 30 µM. purified furin, fluorogenic substrate cleavage; in the data active = inhibition above about 25%
Wee1 degr inh: inhibitors of human Wee1 degradation. HeLa Luc-Wee1K328M stability, luciferase luminescence; 100% = proteasome inhibitor MG132 effect. reporter increase, % at 5 µM. 1.2% of 220,000 active. AID 1321;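 active = activation above the mean of all tested compounds plus 3 SD, set per screening run, cut at about 8.8% in these data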;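 also: cells exposed to compound for 20 h before luminescence read; 0% = DMSO alone and 100% = MG132 at 30 µM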
Target sequence (P30291 whole entry K328M): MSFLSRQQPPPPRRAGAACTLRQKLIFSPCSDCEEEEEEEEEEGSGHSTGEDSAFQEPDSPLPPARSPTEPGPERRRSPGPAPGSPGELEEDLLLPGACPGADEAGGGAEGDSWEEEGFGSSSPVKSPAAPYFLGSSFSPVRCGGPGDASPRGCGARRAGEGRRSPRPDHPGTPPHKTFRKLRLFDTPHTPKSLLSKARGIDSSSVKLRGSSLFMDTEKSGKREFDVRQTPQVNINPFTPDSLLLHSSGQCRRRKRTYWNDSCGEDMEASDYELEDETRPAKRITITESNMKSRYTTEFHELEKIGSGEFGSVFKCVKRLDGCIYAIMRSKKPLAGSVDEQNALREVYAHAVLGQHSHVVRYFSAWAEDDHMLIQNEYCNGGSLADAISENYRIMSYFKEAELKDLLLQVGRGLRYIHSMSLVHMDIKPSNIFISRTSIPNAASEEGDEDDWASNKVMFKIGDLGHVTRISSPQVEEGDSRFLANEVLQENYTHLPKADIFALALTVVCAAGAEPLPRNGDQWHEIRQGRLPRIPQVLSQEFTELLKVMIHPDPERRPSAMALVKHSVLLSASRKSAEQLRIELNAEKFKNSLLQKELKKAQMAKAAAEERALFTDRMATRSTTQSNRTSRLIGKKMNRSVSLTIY
* marks the source's active call; other numbers are inactive results; i = inactive; ? = inconclusive; . = no result shown; ! = not confirmed by another sample.

SMILES	HSV replic up	EP2 mod	EP2 antag	p47phox inh	Furin inh	Wee1 degr inh
CCOC(=O)C1=C(C)NC(=O)NC1c1ccoc1 (centres undefined)	i	5.9	11.3	-0.9	-12.5	-1.9
CCC(c1nnnn1C1CCCCC1)N(Cc1ccco1)Cc1cc2c(C)ccc(C)c2[nH]c1=O (centres undefined)	.	76.5*	12.7	.	.	.
Oc1[nH]c2ccccc2c1N=Nc1ccc(F)cc1	i	-14.5	6.3	-66.7	-17.8	-0.7
CCC(c1nnnn1CCOC)N(Cc1ccc(C)cc1)Cc1cc2c(C)cc(C)cc2[nH]c1=O (centres undefined)	.	37.4	11.1	.	.	.
CCc1ccccc1NC(=O)C1CCN(C(=O)c2cccs2)CC1	.	-1.9	6.7	.	.	.
O=C1CC(c2ccccc2)=Nc2ccccc2N1	i	-2.5	9.0	-7.4	-7.6	1.1
Cc1ccc(NS(=O)(=O)c2cc(C(=O)N3CCN(C)CC3)ccc2C)cc1C	i	4.3	7.2	-6.7	-31.5	8.9*
CO[C@@H]1/C=C\O[C@]2(C)Oc3c(C)c(O)c4c(O)c(c(CN(C)C)c(O)c4c3C2=O)NC(=O)C(C)=C/C=C\[C@@H](C)[C@@H](O)[C@H](C)[C@@H](O)[C@H](C)[C@H](OC(C)=O)[C@@H]1C	.	12.3	51.7*	.	.	.
N/C(Cc1ccc(Cl)c(Cl)c1)=N\OC(=O)c1cccs1	i	-29.2	9.1	5.5	-12.6	3.1
CC1CCc2sc(C(=O)OC(C)C(=O)Nc3ncc(Cl)cc3Cl)cc2C1 (centres undefined)	i	16.3	8.3	-22.4	-19.1	10.1*
N#Cc1c(NCCN)nc(-c2ccccc2)c2c1CCCC2	i	39.7	14.7	42.1*	-19.4	5.0
CC(Oc1ccccc1F)C(=O)Nc1ccc2ccccc2c1 (centres undefined)	i	-58.8	9.7	4.2	-17.8	9.3*
O=c1c2c(-c3ccccc3)csc2nc2c3ccccc3c(NCCN3CCOCC3)nn12	i	-41.7	12.7	74.2*	-47.2	1.0
CCOC(=O)C(Cc1cc(C(C)=O)ccc1OCC)C(=O)OCC	i	15.4	12.7	-2.7	-22.0	1.4
CN(C)Cc1ccc(-c2cc3onc(-c4ccccc4)c3c(=O)n2C)cc1	.	-13.8	44.2*	.	.	.
O=C(Nc1cc(Cl)cc(Cl)c1)c1coc(=O)c(Br)c1	i	-33.6	8.2	-36.8	-4.8	14.0*
COC(=O)C1=CN(Cc2ccc(OC)cc2)C=C(C(=O)OC)C1c1ccsc1	i	61.3*	5.5	-3.6	-10.6	1.2
CC1(C)Cc2ccccc2-c2nnc(SCc3nnc(-c4ccccc4)o3)n21	.	-68.5	13.1	.	.	.
COc1ccc2[nH]c(=O)c(C(c3nnnn3C(C)(C)C)N3CCN(c4ccccc4F)CC3)cc2c1 (centres undefined)	.	30.0	8.1	.	.	.
COc1ccccc1C1(NCc2cnn(C)c2)CCCC1	.	-5.3	6.4	.	.	.
O=C(O)c1cc(-c2ccc(-c3ccccc3)cc2)nc2cc3ccccc3cc12	.	-51.8	45.7*	.	.	.
Cc1ccc(C(O)CN2CCC(O)(c3cccc(C(F)(F)F)c3)CC2)cc1 (centres undefined)	.	-85.8	9.2	.	.	.
O=C(Nc1ccc(-c2csc(Nc3ccccc3)n2)cc1)c1cc([N+](=O)[O-])cc(C(F)(F)F)c1	i	-4.4	11.9	35.0*	-25.4	.
COC(=O)c1ccc(COc2ccc3c(C)c(C)c(=O)oc3c2C)o1	i	38.9	6.6	72.2*	-16.2	3.0
O=C(COC(=O)c1c2c(nc3ccccc13)/C(=C/c1ccco1)CC2)NC1CCCC1	i	-33.0	14.9	1.1	1.7	-2.3
SMILES	HSV replic up	EP2 mod	EP2 antag	p47phox inh	Furin inh	Wee1 degr inh
COc1ccccc1-n1c(SCC(=O)Nc2ccc(C)cc2C)nnc1-c1ccccn1	.	-31.4	7.4	.	.	.
CCC(CN1CCCCC1)NC(=O)Cc1ccc2c(c1)OCCO2 (centres undefined)	.	-47.1	4.1	.	.	.
O=S(=O)(NCC1CCCCC1)c1cccc(S(=O)(=O)N2CCCC2)c1	.	-24.8	7.1	.	.	.
O=C1NC(c2cccs2)Nc2sc3c(c21)CCCC3 (centres undefined)	i	-15.7	18.0	-29.1	7.2	8.9*
COC1CCC(C(=O)N[C@H](Cn2nc(-c3cccs3)ccc2=O)C(C)C)CC1 (some centres undefined)	.	-8.3	5.3	.	.	.
COc1cc(O)c(C(=O)/C=C/c2ccc(OC)c(O)c2)c(OC)c1	.	-3.0	57.1*	.	.	.
CCc1nnc(NC(=O)CSc2nnc3c4c5c(sc4nc(CC)n23)CCCC5)s1	.	9.8	9.6	.	.	.
Cc1nc(-c2cn[nH]c2-c2ccc(O)cc2O)cs1	i	-20.1	10.7	-12.9	-4.0	9.0*
COc1ccc(N=c2oc3ccccc3cc2C(=O)NCc2ccco2)cc1	.	78.3*	10.6	.	.	.
CCC1Oc2ccc(C)cc2N(CC(=O)NCc2ccccc2F)C1=O (centres undefined)	.	-2.2	3.5	.	.	.
O=C(O/N=C(\c1ccccc1)c1ccncc1)c1ccccc1Cl	i	34.7	2.0	0.3	-11.7	9.6*
O=c1oc2ccccc2c(O)c1/C=N/c1nc(-c2ccc(O)c(O)c2)cs1	.	36.0	41.3*	.	.	.
CC(=O)c1c(C)[nH]c(C(=O)Nc2nc(-c3ccc(Cl)cc3)cs2)c1C	i	-52.5	40.6*	-10.6	-16.4	3.6
CCCn1c(SCC(=O)Nc2ccccc2N2CCCCC2)nc2c1c(=O)n(C)c(=O)n2C	i	78.4*!	21.9	-13.2	-22.1	-2.6
Cc1cc(O)ccc1Nc1nc2ccccc2nc1Nc1ccc(O)cc1C	?	-49.1	4.4	56.0*	-11.7	-1.8
CC1CN(C(=O)Cn2nc(-c3cccs3)cc(N)c2=O)CC(C)O1 (centres undefined)	.	-59.2	-2.7	.	.	.
CC1CCCCN1c1nc2c(c(=O)[nH]1)CCN(Cc1ccco1)C2 (centres undefined)	.	-48.2	.	.	.	.
O=C(Nc1cccc(Cn2cccn2)c1)c1cc2c(s1)CCCC2	i	-13.8	2.8	-22.2	25.7*	3.6
Cc1ccc(C(=O)N/N=C\c2ccccc2[N+](=O)[O-])cn1	i	16.1	5.5	-5.1	-23.5	10.6*
CC(=O)Nc1cccc(Cn2cccn2)c1	i	13.8	8.7	-15.5	5.1	2.5
Cn1c(=O)c2[nH]c(CCS)nc2n(C)c1=O	.	27.9	12.9	.	.	.
COc1cc(OC)c(C2SCCCS2)cc1OC	i	27.0	10.4	-9.9	-16.6	-1.1
O=C(CSc1ncnc2scc(-c3ccccc3)c12)c1ccc2c(c1)OCCO2	.	-58.4	9.1	.	.	.
CNC(=O)C1CCCN(S(=O)(=O)c2ccc(F)cc2)C1 (centres undefined)	.	12.7	5.5	.	.	.
Cn1ccnc1C1(O)CCN(C(=O)C2(c3ccccc3)CC2)CC1	.	-16.9	.	.	.	.
Cc1nn(C)cc1S(=O)(=O)NCC(c1ccccc1)N1CCCCCC1 (centres undefined)	.	-26.5	4.2	.	.	.
FC(F)(F)c1ccc(-c2noc(CN3CCCCC3CN3CCOCC3)n2)cc1 (centres undefined)	.	5.5	6.5	.	.	.

High-throughput results deposited in PubChem BioAssay by several laboratories.
